These results are taken from PubChem BioAssay AID488777 (Sanford-Burnham Center for Chemical Genomics, 2010).

In general, IC50 refers to the concentration that gives 50% inhibition.

The assay is described as follows: AlphaScreen signal interference by SUMOylation inhibitors, SAR follow-up, artefact control for SUMOylation inhibitor project, biochemical (AID 488777). The settings on record: purified counter-screen enzymes, TR-FRET, 60 min. On the technique in general: Bead proximity is the source of the signal in Alpha formats.

Values without a mark were called inactive. No rule for the calls is given here.

Consider `CCCCNC(=O)c1c(NC(=O)c2ccccc2)n(Cc2ccccc2)c2nc3ccccc3nc12`, for which the IC50 was over 100 µM.
